This is part of a sample that, as a whole, favours compounds with a hit. Of some 83,000 tested, about 20% had one in any assay.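 Single-concentration screen, 48 h exposure, 96-well plates. Endpoint: percent growth. Below 10 = active.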 Calls of active or inactive are those of the source.
Columns and labels:
Assay in all cases: NCI-60 one-dose screen, 48 h (100 = growth as untreated, 0 = no growth, -100 = all killed)
Settings in all cases: 10 µM unless noted
[1] = system: NCI-H23 lung
[2] = system: NCI-H226 lung
[3] = system: NCI-H322M lung
[4] = system: HOP-62 NSCLC
[5] = system: NCI-H460 lung
[6] = system: HOP-92 NSCLC
[7] = system: NCI-H522 lung
[8] = system: A549/ATCC NSCLC
[9] = system: 786-0 renal
[10] = system: COLO 205 colon
[11] = system: DU-145 prostate
[12] = system: K-562 leukemia
[13] = system: MALME-3M melanoma
[14] = system: MDA-MB-231 breast
[15] = system: RXF 393 renal
[16] = system: SF-268 CNS
[17] = system: SF-295 CNS
[18] = system: SF-539 CNS
[19] = system: UACC-257 melanoma
[20] = system: M14 melanoma

Measured: growth

CN(CCOc1ccc(C#N)cc1)CCOc1ccc(C#N)cc1
inactive: [1] 56.5% | [2] 62% | [3] 87.1% | [4] 46% | [5] 120% | [6] 63.3% | [7] 86.6% | [8] 60.2% | [9] 26.3% | [10] 52.1% | [11] 94.3% | [12] 101% | [13] 76.5% | [14] 71.2% | [15] 53.7% | [16] 103% | [17] 483% | [18] 96.1% | [19] 65.8%

CC1(C)CC[C@]2(c3nnc(-c4ccncc4)o3)CC[C@H]3C(=CC[C@H]4[C@@]3(C)CC[C@H]3C(C)(C)C(=O)CC[C@]43C)[C@@H]2C1
inactive: [1] 71.7% | [2] 60.6% | [3] 94.4% | [4] 85.7% | [5] 40.4% | [6] 76% | [7] 64.2% | [8] 73.9% | [9] 66.3% | [10] 67.9% | [11] 86.3% | [12] 40.8% | [13] 86.9% | [14] 72.8% | [15] 79% | [16] 81.4% | [17] 89.7% | [18] 76.3% | [19] 70.6%

COc1ccc2cc(C(=O)c3coc4ccc(O)cc34)ccc2c1
inactive: [1] 96% | [2] 104% | [3] 95.8% | [4] 94.9% | [5] 105% | [6] 95.4% | [7] 72.9% | [8] 92.8% | [9] 94.1% | [10] 101% | [11] 99.6% | [12] 81.6% | [13] 92.1% | [14] 95% | [15] 115% | [16] 90.1% | [17] 105% | [18] 93.7% | [19] 103%

COc1ccc(/C(C)=C(/c2ccc(OCCCN(C)C)cc2)c2ccc(OC(=O)Cc3ccccc3)cc2)cc1
inactive: [1] 76.4% | [2] 91.5% | [3] 98.3% | [4] 83.3% | [5] 70.8% | [6] 50.5% | [7] 57.5% | [8] 58.4% | [9] 71.6% | [10] 76.1% | [11] 94.2% | [12] 11.9% | [13] 95% | [14] 59.7% | [15] 67.8% | [16] 76% | [17] 51.3% | [18] 76.1% | [19] 82.1%

Fc1cc(F)cc(C(c2c[nH]c3ccccc23)c2c[nH]c3ccccc23)c1
inactive: [1] 89.4% | [2] 103% | [3] 86.1% | [4] 91.1% | [5] 97.8% | [6] 89.4% | [7] 75% | [8] 82% | [9] 98% | [10] 97.8% | [11] 105% | [12] 118% | [13] 130% | [14] 86.6% | [15] 115% | [16] 97.6% | [17] 78.6% | [18] 106% | [19] 99.8%

O=C(c1ccc(-c2nc(CSc3nc4ccccc4s3)no2)cc1)N1CCSCC1
inactive: [1] 52.9% | [2] 68.4% | [3] 100% | [4] 75.9% | [5] 69.6% | [6] 66.4% | [7] 19.7% | [8] 52.1% | [9] 90.6% | [10] 87.8% | [11] 81.9% | [12] 36.6% | [13] 66.3% | [14] 64.6% | [15] 110% | [16] 77.1% | [17] 40.6% | [18] 80.3% | [19] 35.7%

CCN(C(=O)N1CCN(c2cc3c(cc2F)c(=O)c(C(=O)O)cn3C2CC2)CC1)c1nc(-c2ccc(Cl)cc2)cs1
inactive: [2] 11.9% | [3] 11% | [4] 14.2% | [8] 12.9% | [9] 12.7% | [11] 23.5% | [12] 12.7% | [15] 18.2% | [16] 21.8% | [18] 11.8% | [19] 12.9%
active: [1] 3.93% | [5] 8.51% | [6] -19.2% | [7] 1.67% | [10] 0.749% | [13] 6.66% | [14] -21.5% | [17] -0.18%

O=C(COc1ccc(-c2nc3ccccc3[nH]2)cc1)N=Nc1c(O)[nH]c2ccc(Cl)cc12
active: [12] 2.09%
inactive: [1] 87.3% | [2] 97% | [3] 101% | [4] 99.9% | [5] 30.7% | [6] 93% | [7] 93.6% | [8] 99% | [9] 46% | [10] 53.3% | [11] 91.9% | [13] 93.3% | [14] 84.6% | [15] 88.2% | [16] 99.3% | [17] 91.2% | [18] 93.3% | [19] 104%

O=S(=O)(Nc1cc(Br)c(O)c2ccccc12)c1ccc(F)cc1
inactive: [1] 53.1% | [2] 97.5% | [3] 94.9% | [4] 103% | [5] 103% | [6] 47.1% | [7] 77.3% | [8] 102% | [9] 111% | [10] 93.2% | [11] 81.2% | [12] 28.7% | [13] 62.2% | [14] 10.7% | [15] 102% | [16] 79.4% | [17] 95% | [18] 85.1% | [19] 63.4%

CN1C(=O)N(C)C2Nn3c(s/c(=C\c4ccc(C(F)(F)F)cc4)c3=O)=NC21 (stereo not drawn)
inactive: [1] 99.4% | [2] 96.3% | [3] 101% | [4] 115% | [5] 107% | [6] 110% | [7] 93.4% | [8] 104% | [9] 105% | [10] 118% | [11] 109% | [12] 93.3% | [13] 107% | [14] 91.7% | [15] 95.7% | [16] 96.9% | [17] 101% | [18] 97.3% | [19] 111% | [20] 110%

COC(=O)CCC(=O)C(=O)OC
inactive: [3] 10.2% [10 mM] | [4] 11.3% [10 mM] | [8] 26% [10 mM] | [10] 79.8% [10 mM] | [11] 10.6% [10 mM] | [13] 42.4% [10 mM] | [14] 35.5% [10 mM] | [17] 30.2% [10 mM]
active: [1] 0.491% [10 mM] | [2] -14.9% [10 mM] | [5] 7.63% [10 mM] | [6] -16% [10 mM] | [7] -63.9% [10 mM] | [9] 5.84% [10 mM] | [12] 7.9% [10 mM] | [15] -8.87% [10 mM] | [16] -10.3% [10 mM] | [18] 4.1% [10 mM] | [19] -15.1% [10 mM] | [20] 7.27% [10 mM]

COc1ccc(Cc2cc(-c3ccccc3)nn(Cc3ccccc3)c2=O)cc1OC
inactive: [1] 39.4% | [2] 52% | [3] 82.4% | [4] 69.1% | [5] 33.9% | [6] 28% | [7] 37% | [8] 20% | [9] 35.8% | [11] 73.8% | [12] 22.2% | [13] 23.4% | [14] 43.6% | [15] 42.4% | [16] 57% | [17] 28.8% | [18] 63.4% | [19] 34.4%
active: [10] 9.24%

CCCCCCCCn1ccc2cc(NC(=O)CN3CCN(c4nc(C)cc(Cl)n4)CC3)ccc21
inactive: [1] 91.5% | [2] 88.9% | [3] 87.8% | [4] 99.3% | [5] 100% | [6] 79.3% | [7] 81.5% | [8] 96.3% | [9] 97.7% | [10] 100% | [11] 101% | [12] 85.2% | [13] 91.5% | [14] 107% | [15] 103% | [16] 96.3% | [17] 102% | [18] 107% | [19] 114% | [20] 96.1%

Cc1cccc2c1NC(=O)C2(c1ccc(O)cc1)c1ccc(O)cc1
inactive: [1] 38% | [2] 25.2% | [3] 10.1% | [4] 92% | [5] 103% | [6] 48.7% | [7] 61.4% | [8] 71.6% | [9] 94.8% | [11] 84.6% | [12] 99.9% | [13] 93.1% | [14] 86.3% | [16] 96.7% | [17] 73.1% | [18] 95.2% | [19] 79.4%
active: [10] -4.74% | [15] -11.2%

O=C(O)/C(=C\c1ccc(Cl)cc1)c1ccc(Cl)cc1
inactive: [1] 90.8% | [2] 99.1% | [3] 92.2% | [4] 104% | [5] 97.5% | [6] 67.7% | [7] 81.9% | [8] 88.5% | [9] 90.3% | [10] 117% | [11] 107% | [12] 43.8% | [13] 81.5% | [14] 92.9% | [15] 78.8% | [16] 96.5% | [17] 118% | [18] 95.2% | [19] 85.8%

From PubChem BioAssay (NCI)
